HCV inhibitor: qHTS Assay for Inhibitors of Hepatitis C Virus (HCV); Huh7.5.1 HCVcc-Cre infection, luciferase reporter, 44 h; Potency, µM (series often up to 41.8 µM), for the others: at the top dose activity change, negative = inhibition, most hits filed as inhibitors; actives 3.4% (n = 340,000); also: potency is read from the fitted curve at half-maximal effect
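Seed cells (1,000/well) for 4 h; treat with compound and infect with HCVcc-Cre, moi about 0.5. Incubate 44 h, then detect luciferase activity.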
HCMV inh: qHTS Assay for inhibitors of the human cytomegalovirus (HCMV) | activity change, negative = inhibition, % at 57.5 µM | actives 4.5% (n = 410,000) | HFF cells, HCMV-luciferase reporter, 72 h; hits give low values; in the data active = activity change below about -60%; inconclusive = no clear call, values can overlap the other calls; inactive = above about -39%
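Inhibition of viral replication was scored as loss of reporter luminescence in HFFs infected with HCMV-luciferase (MOI 1 PFU/cell) for 72 h; compounds tested at 2 doses, normalized to buffer and Salinomycin controls.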
FMDV antiviral: High Throughput Screening for Foot and Mouth Disease Virus Antivirals | Potency, µM (series often up to 57.9 µM), for the others: top-dose activity change, negative = inhibition, actives largely listed as inhibitors | actives 1.2% (n = 410,000) | FMDV antiviral cell-based qHTS; calls by dose curve; tested in HEK293T cells; also: read-out not given here; potency is read from the fitted curve at half-maximal effect; nearly all actives have a fitted effect of over 45% in size
AmpC detergent: qHTS Inhibitors of AmpC Beta-Lactamase (assay with detergent). P00811. AmpC hydrolysis of nitrocefin, absorbance 480 nm, 0.01% Triton. Potency, µM (doses to about 114 µM), inactives show at the highest dose activity change, negative = inhibition, most hits filed as inhibitors. actives 0.041% (n = 370,000);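 also: potency is read from the fitted curve at half-maximal effect; 0% = no-compound wells and -100% = no-enzyme wells; nearly all actives have a fitted effect of over 25% in size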
Target sequence (P00811 whole entry, looked up): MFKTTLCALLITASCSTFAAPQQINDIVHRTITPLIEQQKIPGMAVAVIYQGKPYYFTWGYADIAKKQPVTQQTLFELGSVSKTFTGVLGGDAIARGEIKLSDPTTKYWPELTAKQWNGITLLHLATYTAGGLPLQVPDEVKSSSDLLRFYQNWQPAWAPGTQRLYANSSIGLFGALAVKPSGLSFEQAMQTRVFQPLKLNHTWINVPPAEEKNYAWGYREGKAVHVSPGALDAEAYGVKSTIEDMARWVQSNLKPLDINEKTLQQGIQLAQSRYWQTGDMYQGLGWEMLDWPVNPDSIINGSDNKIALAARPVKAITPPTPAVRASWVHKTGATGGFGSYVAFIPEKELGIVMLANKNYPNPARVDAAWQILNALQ
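AmpC (5.3 nM in the dispensed reagent) in 20 mM phosphate pH 7.0 with 0.01% (detergent screen) or 0.0001% Triton X-100 was preincubated with compounds for 15 min at room temperature. Nitrocefin was then added from an 800 uM solution, and hydrolysis was followed at 480 nm.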
AmpC inh no detg: qHTS Inhibitors of AmpC Beta-Lactamase (assay without detergent); P00811; AmpC nitrocefin hydrolysis, absorbance 480 nm, 0.0001% Triton; actives 0.52% (n = 330,000); Potency, µM (doses to about 57.1 µM), for the others: top-dose activity change, negative = inhibition, most hits filed as inhibitors; AID 485341, 2010;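 also: potency is read from the fitted curve at half-maximal effect; plate controls were no compound for no effect and no enzyme for full effect; nearly all actives have a fitted effect of over 20% in size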
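AmpC (5.3 nM in the dispensed reagent) in 20 mM phosphate pH 7.0 with 0.01% (detergent screen) or 0.0001% Triton X-100 was preincubated with compounds for 15 min at room temperature. Nitrocefin was then added from an 800 uM solution, and hydrolysis was followed at 480 nm.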
* = called active by the depositor; ? = inconclusive; . = no result given; [ ] = dose if it differs, or a comment. A selection: hits, their analogues and other compounds. The true share with any hit is near 7.3%. Unless noted, calls follow the shape of the dose curve; as a rule, active = well fitted curve in the direction sought with a large enough effect; inconclusive = small, poorly fitted or top-dose-only effect, or another doubt; inactive = no such curve, though single readings can be large; an effect the other way counts as inactive or inconclusive. Unless noted, % is scaled to controls: 0 for no effect and ±100 for the full control effect.

SMILES	HCV inhibitor	HCMV inh	FMDV antiviral	AmpC detergent	AmpC inh no detg
O=C(NCc1ccccn1)c1[nH]c(C(F)(F)F)nc1-c1ccccc1	.	-19.0	-17.4%	.	.
CCOC(=O)c1sc(NC(C)=O)nc1C	-24.9%	21.3	.	-7.5%	-12.8%
COc1ccc(-c2oc(NC(=O)c3ccc(C)cc3)c(C#N)c2-c2ccc(OC)cc2)cc1	-26.5%	8.8	2.3%	?	-33.0%
O=C(Cc1c(F)cccc1Cl)N/N=C/c1cccs1	5.4%[8.37 µM]	-74.8*	45.6%	?	-34.4%
O=C(Cn1cnc2c(nnn2Cc2ccccc2F)c1=O)N1CCN(c2ccccc2)CC1	-2.6%	?	.	-5.9%	4.9%
CC(C)c1ccccc1NC(=S)NCC1(N(C)C)CCCCC1	?	-19.7	2.5%	1.7%	-3.1%
Cc1ccc(-c2cc(C(F)F)n3ncc(C(=O)N4CCN(c5ccccn5)CC4)c3n2)cc1	-11.5%	-28.5	0.0%	-5.6%	11.2µM*
CC(=O)N(O)c1ccc(C=Cc2ccccc2)cc1	.	-98.8*	44.4%	.	.
S=C(S)OC1CC2CC1C1CCCC21 (centres undefined)	45.6%	-60.3*	0.0%	.	.
O=C(/C=C/c1cccc(Cl)c1)c1ccc([N+](=O)[O-])o1	2.51µM*	-99.8*	11.2µM*	?	-28.8%
Cc1ccc(S(=O)(=O)N(C)C)cc1NC(=O)COC(=O)COc1ccc2c(c1)CCC2	7.2%	-13.3	-20.0%	-8.9%	0.3%
O=C(Nc1nc(-c2ccc(Br)cc2)ns1)c1ccc(F)cc1	.	-6.1	-28.4%	19.3%	.
CCN(CC)CCNc1ccnc2cc(Cl)ccc12	5.62µM*	0.3	-21.0%	1.5%	-14.1%
COc1ccc(Nc2nccc(-c3ccc([N+](=O)[O-])cc3)n2)cc1	?	?	-2.7%	-8.9%	-19.8%
COC(=O)c1cc2ccc(OC)cc2c2cc(OC)c(OC)cc12	1.41µM*	-30.2	?	.	216.2%
CCOC(=O)C1=C(NC(=S)NC(=O)c2ccccc2)c2ccccc2CC12CCCC2	?	-98.6*	?	-13.3%	-17.0%
CC1(C)C(c2ccccc2)=NC(c2ccc(Br)cc2)N1O (centres undefined)	13.9%	-19.0	3.98µM*	3.5%	-9.9%
CC(Sc1ccccc1)C(=O)N1CCN(S(=O)(=O)c2ccccc2)CC1 (centres undefined)	26.0%	-62.7*	-27.6%	3.4%	-11.6%
O=C(CSc1ncnc2c1nnn2Cc1ccccc1F)N1CCN(c2ccccc2)CC1	4.9%	-15.7	35.5µM*	-13.5%	3.2%
COc1ccc(NC(=O)Nc2ccc(C)cc2OC(F)F)cc1OC	6.31µM*	-1.9	-15.0%	-6.0%	?
CCC1=C(c2ccc(C)cc2)S(=O)(=O)N=C1N1CCC(C(=O)NCc2ccc(C)cc2)CC1	.	8.9	-26.0%	-6.2%	.
CCc1ccc(NC(=O)CC2C(=O)N(c3ccc(OC)cc3)C(=O)N2Cc2cccs2)cc1 (centres undefined)	.	-34.2	-4.4%	?	.
Cc1ccc(Sc2ccc(N3CCCC(C(=O)Nc4ccc(F)cc4)C3)nn2)cc1 (centres undefined)	.	-24.1	-13.8%	14.4%	.
COc1ccc(-c2csc(Nc3ccccn3)n2)cc1OC	8.91µM*	21.2	-1.9%	-1.7%	70.9%
O=C(NC1CCC(n2cc(C(=O)NC3CC3)nn2)CC1)C(=O)c1ccccc1 (centres undefined)	.	.	-10.7%	.	.

Assay outcomes deposited in PubChem BioAssay by National Center for Advancing Translational Sciences (NCATS).
